# Rows were chosen to be rich in hits. Some 13% of all compounds tested hit in one or more screens of this group.
# FMDV inh – antivirals against foot and mouth disease virus. FMDV antiviral cell-based qHTS. Potency, µM (top dose mostly 57.9 µM), without a hit: at the highest dose activity change, negative = inhibition, hits mostly inhibitors. hit rate 1.2% among 410,000; calls by dose curve; tested in HEK293T cells; also: read-out not given here; potency is read from the fitted curve at half-maximal effect; % is scaled to controls: 0 for no effect and ±100 for the full control effect; nearly all actives have a fitted effect of over 45% in size
# Marburg entry inh – inhibitors of Marburg virus binding or cell entry | Marburg virus pseudotyped entry inhibition, cell reporter | Potency, µM (top dose mostly 37.8 µM), for the others: top-dose activity change, negative = inhibition, actives largely listed as inhibitors | hit rate 1.8% among 300,000; calls by dose curve; tested in HEK293 cells; also: potency is read from the fitted curve at half-maximal effect; % is scaled to controls: 0 for no effect and ±100 for the full control effect
# HCV inhibitor – blocks hepatitis C virus; Huh7.5.1 HCVcc-Cre infection, luciferase reporter, 44 h; Potency, µM (doses to about 41.8 µM), for inactives: at the highest dose activity change, negative = inhibition, actives largely listed as inhibitors; hit rate 3.4% among 340,000; AID 651820; active = well fitted inhibition curve with a large enough effect; inconclusive = small, poorly fitted or top-dose-only effect, or another doubt; inactive = no such curve, though single readings can be large or run the other way; also: potency is read from the fitted curve at half-maximal effect; % is scaled to controls: 0 for no effect and ±100 for the full control effect
#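 Whole-lifecycle infectious HCVcc-Cre system; cells 1,000/well, compound then virus (~0.5 moi) added 4 h after plating, 44 h culture. Luciferase read 15 sec following 15 min substrate incubation, room temp.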
# Shiga toxin inh – blocks Shiga toxin action in Vero cells | hit rate 9.2% among 290,000 | AID 2315 | Vero cells, Shiga toxin protein synthesis inhibition reporter | inhibition, % at 38.7 µM; in the data active = inhibition mostly above about 28%, no sharp cut-off; inactive = mostly below about 43%; also: 0% is about no effect
# Cycloheximide cs – affects cycloheximide protein synthesis inhibition readout, counter-screen. max response, %. cell reporter, cycloheximide protein synthesis inhibition counterscreen. AID 2314. hit rate 12% among 300,000; in the data active = max response mostly above about 13%, no sharp cut-off; inactive = mostly below about 14%; also: read at 38.3 µM for the half of the compounds with a filed dose; 0% is about no effect
# Lassa entry inh – blocks Lassa virus binding to or entry into cells | Lassa virus pseudotype entry inhibition, cell reporter | Potency, µM (titrated, usually from 37.9 µM), without a hit: top-dose activity change, negative = inhibition, actives largely listed as inhibitors | hit rate 1.2% among 300,000 | AID 540256; calls by dose curve; tested in HEK293 cells; also: potency is read from the fitted curve at half-maximal effect; % is scaled to controls: 0 for no effect and ±100 for the full control effect; nearly all actives have a fitted effect of over 50% in size
# * marks the source's active call; other numbers are inactive results; u = inconclusive; x = no result given; [ ] = another dose, or the depositor's remark.
SMILES,FMDV inh,Marburg entry inh,HCV inhibitor,Shiga toxin inh,Cycloheximide cs,Lassa entry inh
CCN(CC)CC(=O)Nc1sc2c(c1C(=O)c1ccccc1OC)CCC2,0.0%,u,u,-6.8,-1.3,11.2µM*
Cc1ccc(SCC(=O)Nc2ccc(N3CCN(C)CC3)c(F)c2)c(C)c1,43.7%,x,u,37.2,24.1*,x
Cc1ccc(C)c(NC(=O)CN(C)C(=O)c2ccc(S(=O)(=O)N3CCCCCC3)cc2)c1,-16.8%,x,-5.3%,x,x,x
CCOC(=O)c1ccc(NC(=O)N2CCCCCC2)cc1,16.0%,-9.6%,-12.3%,123.2*,75.6*,u
CC(=O)Nc1ccc(/C=C/c2ccc3cccc([N+](=O)[O-])c3n2)cc1,-14.2%,x,11.2µM*,74.7*,22.8*,x
COc1ccc(C(=O)/C=C/C(=O)N(CC(=O)NC2CCCCC2)Cc2ccc(F)cc2)c(O)c1,7.08µM*,u,u,-3.5,-0.8,u
CN(Cc1ccon1)C(=O)c1cnn(-c2nccc(-c3ccc4c(c3)OCO4)n2)c1C1CC1,39.5%,x,x,x,x,x
Cc1c(Cl)cccc1N/C(SCC(=O)N1CCCCCC1)=C(/C#N)c1nc2ccccc2s1,u,11.2µM*,u,-1.9,-2.2,u
CC(=O)c1c(C)[nH]c(C(=O)Nc2ccc(Cl)cc2F)c1C,45.1%,u,-20.5%,115.7*,31.6*,u
C=CC[C@@H](CC(=O)N[C@H](CO)Cc1ccccc1)C(=O)N[C@@H](COC(=O)[C@H](CC=C)CC(=O)OC(C)(C)C)Cc1ccccc1,-24.8%,x,u,x,x,x
OCc1nc2ccccc2n1CCCOc1ccc(Br)cc1,13.4%,-12.8%,-6.0%,39.5*,21.3*,u
Cn1cc(C(=O)NCC(=O)Nc2ccccc2Br)cn1,-15.1%,x,1.5%,x,x,x
CCOc1ccc(/C=C2\SC(=O)N(CCNC(=O)C3COc4ccccc4O3)C2=O)cc1OC (stereo not given),u,u,11.5%,16.5,19.3*,u
OCc1cn(-c2ccccc2)nc1-c1cc2ccccc2o1,87.3%,x,-22.2%,100.3*,55.4*,x
O=S(=O)(c1ccccc1)N1CC1c1ccccc1 (stereo not given),107.5%,u,0.5%,38.1*,47.1*,u
COc1ccc(-c2cc3c(=O)n(CC(=O)NCc4ccc(C)cc4)ncn3n2)cc1,0.3%,x,6.0%,9.7,1.6,x
CC1CC(NC(=O)Cc2ccc(Br)cc2)CC(C)(C)C1 (stereo not given),-14.7%,u,4.2%,-4.9,-1.3,-12.0%
CC(=O)c1cccc(NC(=O)c2cnn3ccccc23)c1,46.8%,x,-23.4%,59.1*,89.3*,x
CCOC(=O)c1sc2nc(C)cc(C)c2c1N,46.6%,u,u,77.8*,50.4*,u
CCOC(=O)CS(=O)(=O)c1nc(-c2ccc(F)cc2)cc(C(F)(F)F)n1,u,u,10µM*,-4.9,-7.0,u
CC1Cc2cc(S(=O)(=O)NCCC(=O)N(C)Cc3ccccc3)ccc2N1C(=O)C1CC1 (stereo not given),5.7%,x,-12.9%,-2.3,15.0,x
CCc1c(-c2ccccc2OC)ncn1Cc1cccc(-c2ccccc2)c1,0.0%,x,x,x,x,x
C/C(CCN1CCc2nc(-c3ccccc3)c(-c3ccccc3)cc2C1)=N\O[C@H](C)CN1CCCCc2nc(C)c(C)cc21,x,24.9%[14.2 µM],x,x,x,x
CN(C)CCCC1Sc2ccccc2Sc2ccccc21 (stereo not given),u,u,15.8µM*,x,x,u
CCCCn1cnc2cc(NCc3ccc(OCC)cc3)ccc21,-10.0%,-19.0%[46.1 µM],x,x,x,u
SMILES,FMDV inh,Marburg entry inh,HCV inhibitor,Shiga toxin inh,Cycloheximide cs,Lassa entry inh
O=C(COc1ccccc1)N1CCc2ccccc21,71.7%,-3.1%,-6.7%,75.9*,31.1*,u
COC(=O)NNC(=O)c1ccc(Cl)cc1Cl,-17.9%,u,11.4%,7.3,-2.5,15.7%
COc1ccc(CN(C)C(=O)C23CC4CC(CC(C4)C2)C3)c(OC)c1,-7.0%,-25.9%[46.1 µM],6.0%,-3.9,-3.3,-20.2%[46.1 µM]
CCCOc1ccc(C(F)(F)F)cc1NC(=O)CCc1c(C)noc1C,-20.6%,x,7.08µM*,x,x,x
C=CCN=C1S/C(=C\c2ccc(Cl)cc2)C(=O)N1CC=C,-19.5%,0.2%[46.1 µM],-6.1%,49.5*,12.5,-8.0%[46.1 µM]
COc1ccc(CNC(=O)/C=C\c2ccc3[nH]cc(CCN(C)C)c3c2)cc1,17.3%,35.5µM*,x,x,x,x
CCOC(=O)c1ccccc1NC(=O)CSc1ccc(-c2cccs2)nn1,-15.9%,x,x,x,x,-6.8%[46.1 µM]
O=C(/C(=C/O)N=Nc1ccccc1)c1ccc(Cl)cc1,u,u,u,-4.1,6.9,u
O=C(Nc1ccc2c(c1)OCCO2)c1cc(F)c(F)cc1Cl,59.9%,x,-11.7%,71.8*,37.4*,x
CCCCN(C(=O)c1ccc(C)c(S(=O)(=O)N2CCOCC2)c1)c1c(N)n(CC(C)C)c(=O)[nH]c1=O,-23.2%,29.4%,-6.0%,x,x,-3.4%
CC(=O)c1ccc(NC(=O)c2ccc(S(=O)(=O)N3CCCC3)cc2)cc1,-23.2%,-0.3%,-7.4%,-16.5,8.0,-9.3%
CC(C)(C)c1cc(-c2ccccc2)n[nH]1,20.8%,x,4.6%,33.7,15.4*,x
NC(=O)CSc1nc2ccccc2nc1SCC(N)=O,-0.5%,u,u,-13.6,-1.9,-1.3%
CCOc1ccc2nc3cc(NCc4ccc(OC)cc4)ccc3c(N)c2c1,u,x,u,-5.0,1.7,x
Clc1ccc(Cc2nc(-c3cccnc3)no2)cc1,19.5%,20.2%,11.0%,9.6,17.0*,-1.2%
COc1ccccc1C(=O)COC(=O)c1ccc(-n2cnnn2)cc1,21.5%,1.3%,10µM*,x,x,11.4%
Cc1cc(C)c2nc(NC(=O)c3ccc([N+](=O)[O-])o3)sc2c1,-3.5%,-4.7%,-4.3%,x,-1.6,u
CCCCn1c(=O)c2ccccc2c2ccccc2c1=O,0.0%,3.0%,u,-5.9,-1.6,12.5%
COc1ccc(CC(=O)N2CCN(c3ccccn3)CC2)cc1OC,-6.9%,6.5%,4.0%,5.4,-1.2,11.0%
O=C(Nc1ccc(NC(=O)c2ccccc2Br)cc1)c1ccccc1,42.3%,x,-25.5%,15.5,16.4,x
O=C(CCN1C(=O)/C(=C\C=C\c2ccccc2)SC1=S)Nc1ccc(C(=O)O)cc1,23.3%,x,15.8%,29.0,14.9*,x
CC(C)c1ccc(-c2nnn(CCC#N)n2)cc1,39.8%,46.1%[46.1 µM],10.9%,72.2*,26.7*,0.0%
N#Cc1nc(COc2ccccc2Cl)oc1N1CCCCCC1,u,x,0.2%,-2.5,-3.3,x
COc1ccc(/C=N/N=C(\N)c2nonc2N)cc1,-25.3%,x,6.7%,44.0*,14.8,x
COc1cc(/C=N/NC(=O)c2cncc(Br)c2)cc([N+](=O)[O-])c1O,11.0%,x,4.8%,1.8,-0.2,x
O=C(Nc1ccccc1)c1ccc(-n2cnnn2)cc1,51.5%,x,-9.0%,23.2*,15.4*,x
CC(C)(C)c1cc(OC(=O)C2CCCC2)ccc1O,-28.8%,-17.8%,14.4%,x,-5.8,-10.4%
CCOc1ccc(-c2ccc(SC)nn2)cc1,-78.4%,1.26µM*,4.5%,-17.3,-9.0,2.82µM*

# Screens: PubChem, National Center for Advancing Translational Sciences (NCATS)
